# Data taken from the supplement of paper PMC3724861.
# Only a selection was taken, and hits are over-represented in it overall. The true hit rate is not given. A number with no mark means an inactive call.
# Tested on: T1, Caupolican (Caup) homeodomain DNA-binding domain
# T1 sequence: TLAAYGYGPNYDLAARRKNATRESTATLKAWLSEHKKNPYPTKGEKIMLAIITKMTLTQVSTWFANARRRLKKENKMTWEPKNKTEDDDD
# Assay: PBM E-score (8-mer, recovered from the published 9-mer minima) (E-score (dimensionless, -0.5 to 0.5)); Drosophila protein; higher = stronger relative binding preference, active = 0.31 or more
# Summary of the method: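 Caup's homeodomain DNA-binding domain (residues 214-303) was produced by in vitro transcription and translation and applied at 100 nM to custom-designed protein binding microarrays. Each value is an enrichment score giving relative binding preference for a short DNA word; higher means stronger. Published 9-mer scores were the minimum of their two constituent 8-mer scores, and the 8-mer values were recovered from those minima. A cutoff of 0.31 marks candidate binding sequences.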
row,Sequence,PBM E-score
1,CCGAAATC,-0.0715
2,CTTGTATA,0.353 (active)
3,CTCTTGTA,0.299
4,AGAACCCT,-0.163
5,CACGTAAG,0.0839
6,GTTGTTGA,0.321 (active)
7,AGTACATG,0.45 (active)
8,ACAGTTTC,0.0345
9,CAATGTAC,0.287
10,GAGTAATA,0.167
11,AGTGTAAG,0.215
12,GTTGTATA,0.347 (active)
13,CCTGTTCA,0.15
14,GAATAGCC,-0.146
15,ATGTAATC,0.348 (active)
16,ACACCACA,0.262
17,CTTAAACA,0.159
18,GCGATACA,0.217
19,AATTACAC,0.299
20,CTACATGC,0.369 (active)
21,AACTTCAT,0.108
22,AGATGACA,0.227
23,CTGCATGA,-0.0538
24,GTCGCGAA,0.00326
25,CAATGTAG,0.182

row,Sequence,PBM E-score
1,GTTTAGAA,0.121
2,ACTTGTCA,≥ 0.378 (active)
3,AGTAAACA,0.235
4,CTTAACAC,0.226
5,AGTCCATG,0.0703
6,AGAAGAGG,-0.176
7,GATATACA,0.263
8,ATTGTAAC,0.308
9,CAAGAACA,0.187
10,CCACCGGC,-0.281
11,AACGGGTA,0.0722
12,ATGTACTA,0.398 (active)
13,CAGCTAGG,-0.046
14,AGTCACAG,0.0714
15,CGTCTAAG,-0.13
16,TCATGCAA,0.146
17,GACGTGTA,0.344 (active)
18,AAACATGC,0.342 (active)
19,ACTTCTCA,0.00621
20,ACGCAACA,0.215
21,CTATTTTC,0.101
22,GATCTGGC,-0.0642
23,CGACATTA,0.202
24,GCATAACA,0.255
25,TGTTACAA,0.42 (active)

row,Sequence,PBM E-score
1,CATGTATC,0.408 (active)
2,ACCGTCCT,-0.0635
3,AATTAACA,0.326 (active)
4,GCTAAGAC,-0.0692
5,TCCATGGA,0.0552
6,GAGTAACC,-0.034
7,CATGTATA,0.418 (active)
8,CTTTACAA,0.137
9,AACAAAAT,0.209
10,GTGTCAAC,0.272
11,AAACGTGA,0.0748
12,CATCTGGG,-0.0619
13,CAAGAGAG,-0.0747
14,TTGATCAA,0.115
15,GATACAGA,0.164
16,ATACAACG,0.283
17,AAGTAGCG,-0.0607
18,AGCGACCA,-0.01
19,AATATGTA,0.328 (active)
20,CGGGATCC,-0.132
21,GTTTCAAA,0.0987
22,ATGTAACG,0.347 (active)
23,AATTACAG,0.244
24,GTCTACAA,0.185
25,GAACACGA,0.32 (active)

row,Sequence,PBM E-score
1,ATTACAAG,≥ 0.427 (active)
2,ACGACAAC,0.339 (active)
3,ACGACAGT,0.094
4,CTTTAGTC,-0.0734
5,CATGGGAC,0.151
6,CGTACACC,0.205
7,AATGTCAG,0.197
8,AGTCAGAC,-0.0283
9,ATATGTGG,0.182
10,GAAACCCA,0.0044
11,GTATAACA,0.338 (active)
12,ATCCTGAG,-0.0222
13,CTCTGGGC,-0.214
14,TGAGCAAA,0.0543
15,TAATGTCA,0.258
16,AGTTAACA,0.265
17,GCGGTTCA,-0.101
18,AGACATAG,0.164
19,AGTACAAG,0.416 (active)
20,ACAACACT,0.326 (active)
21,AACAACAT,0.409 (active)
22,AACATGAG,0.351 (active)
23,CCCACGAG,-0.148
24,CTGTTAGA,0.105
25,ATTAGTAG,0.212

row,Sequence,PBM E-score
1,CCTGTAAG,0.127
2,ATTATCAG,0.0887
3,ACAATGTA,0.285
4,CACACTGC,-0.0174
5,AACACACA,≥ 0.313 (active)
6,ACATGGTC,0.285
7,AATGTTGA,0.17
8,ACAAGATA,0.342 (active)
9,AATGTTCA,0.244
10,CGGGAACA,0.176
11,AGTTATTG,0.11
12,ACGCATCC,-0.0982
13,CGAGTGAA,-0.00479
14,ACATGCGG,0.195
15,GTTACAAA,0.285
16,GCCCTGCA,-0.173
17,AGACCCGA,-0.108
18,CACACATG,0.192
19,AGTACGTG,0.0988
20,CCTTCTAC,-0.131
21,AAATATGT,0.335 (active)
22,CAACATCC,0.238
23,CTTGAACC,0.00592
24,CGCATATA,0.107
25,CTGTTCAC,0.147

row,Sequence,PBM E-score
1,CCGATGTA,0.159
2,AAGCCCCA,-0.232
3,GCTTACAA,0.22
4,CCGTAACG,-0.1
5,AGGAACGC,-0.132
6,GGCATGGA,-0.0635
7,AACACGTA,0.316 (active)
8,GGCAGAGA,-0.188
9,ACTACAAC,0.363 (active)
10,CACGAACA,0.27
11,ACATAATC,0.202
12,ACGTGTCA,≥ 0.374 (active)
13,AGATTAGC,-0.0125
14,ATACATTC,≥ 0.314 (active)
15,CAGTACAA,0.304
16,ACGACATC,0.26
17,CGCATGCA,0.025
18,GGCTAAAC,-0.0281
19,AGGACATG,0.38 (active)
20,CCAAGATA,0.106
21,AGAACAAA,0.191
22,ACATGCTC,0.334 (active)
